Most compounds without a hit are left out; they make up all but 2.6% or so of the library.
TROY NFkB inh – inhibitors of TROY-dependent NF-kB signaling | 360,000 compounds, 0.98% hits | inhibition, % at 10 µM | Q293 LMP1-TROYcd NF-kB luciferase reporter, 4 h | AID 1347056;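 active = compounds whose plate-normalised and pattern-corrected inhibition of the luciferase reporter signal at the single screening dose is 50% or more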
TWEAK-Fn14 inh – blocks TWEAK-Fn14 interaction in a reporter cell assay; TWEAK-stimulated Fn14 reporter cells, luciferase luminescence, 8 h; inhibition, % at 10 µM; 360,000 compounds, 2% hits; AID 1159606; in the data active = inhibition above about 50%
LMP1 NFkB inh – reduces LMP1-driven NF-kappaB luciferase signal. LMP1-induced NF-kappaB luciferase reporter cells, luminescence. inhibition, % at 12.5 µM. 350,000 compounds, 0.69% hits. AID 504558; in the data active = inhibition above about 41%;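 also: 0% = neutral control wells and 100% = reference inhibitor control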
LGR2 inh – Drosophila LGR2 receptor signaling inhibition; HEK293 LGR2, CRE-luciferase, bursicon-stimulated, 4 h; inhibition, % at 9.99 µM; 380,000 compounds, 0.35% hits;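 active = drop in luminescence signal, shown as inhibition above about 50% in the replicate tests, limit read from the data, passing the limit was not always enough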;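 also: agonist challenge used bursicon conditioned medium at about half maximal strength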
EWS-Fli inh – blocks EWS/Fli oncoprotein-driven transcription; AID 651661; 350,000 compounds, 0.67% hits; A673 NR0B1-luciferase reporter, viability-normalised; inhibition, % at 12.6 µM;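 active = mean inhibition of at least 50% after viability correction, with every replicate also passing that limit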;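 also: firefly luciferase signal divided by Alamar Blue viability fluorescence both relative to DMSO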
DNA binding – small molecule DNA binding by fluorescence polarization; shares compounds with EWS-Fli inh; salmon sperm DNA acridine orange fluorescence polarization; AC35, µM (titrated, usually from 68 µM), for inactives: top-dose activity change, negative = DNA binding; 640 compounds, 2% hits; AID 720586;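 active = fitted curve reaches a 35% signal fall AC35 below twice the sample's top valid tested dose, actives reach about 48 µM in these data; inactive = the rest, including activity in the rising direction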;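 also: lower polarization ratio signals compound binding to DNA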
Active calls of the source: *.

Screening Nc1[nH]c(C(=O)c2ccccc2)c(-c2ccccc2)c1C(=O)NCCc1c[nH]c2ccccc12 returned LGR2 inh -5.5 and EWS-Fli inh -15.6.
For COc1ccc(S(=O)(=O)N(C)C[C@@H]2Oc3ccc(NC(=O)C4CC4)cc3CC(=O)N([C@H](C)CO)C[C@@H]2C)cc1 the results were LGR2 inh -17.5 and EWS-Fli inh 0.0.
Screening Cc1c(Cl)cnc(NC(=O)COC(=O)c2ccc3ncsc3c2)c1Cl returned TROY NFkB inh -10.0, TWEAK-Fn14 inh 23.9, LMP1 NFkB inh 12.9, LGR2 inh 8.1, EWS-Fli inh 62.2* and DNA binding -11.7%.
COc1cc(OC)c(C#N)c(S(=O)(=O)Cc2ccccc2)c1 was read as TROY NFkB inh -5.0, TWEAK-Fn14 inh -0.2 and LMP1 NFkB inh -4.1.
Screening Cc1nc2cc(-c3ccc(Cl)cc3)nn2c(C)c1CCC(=O)NC(C)c1ccc2c(c1)OCCO2 (stereo not drawn) returned TROY NFkB inh 33.3, TWEAK-Fn14 inh 56.1*, LMP1 NFkB inh 11.9, LGR2 inh -31.2, EWS-Fli inh 56.6* and DNA binding 1.3%.
COc1ccc2c3c([nH]c2c1)[C@@H](CO)N(Cc1ccccc1Cl)CC31CN(C(C)=O)C1 was read as LGR2 inh -1.1 and EWS-Fli inh 47.1.
Screening C[C@@H]1CN([C@H](C)CO)S(=O)(=O)c2ccc(C#Cc3ccncc3)cc2O[C@@H]1CN(C)C(=O)Nc1ccc2c(c1)OCO2 returned LGR2 inh -9.1, EWS-Fli inh 65.4* and DNA binding -3.7%.
O=C(O)c1ccc(N/N=C/c2cc(Br)cs2)cc1 was read as TROY NFkB inh 49.2, TWEAK-Fn14 inh -5.8, LMP1 NFkB inh -0.9, LGR2 inh 42.5, EWS-Fli inh 65.2* and DNA binding -3.1%.
For CCCCCCCCCCCCCCCCn1cc[n+](C)c1 the results were TROY NFkB inh 42.4, TWEAK-Fn14 inh 78.0*, LMP1 NFkB inh 5.0, EWS-Fli inh 73.4* and DNA binding -16.9%.
C[C@@H](NC(=O)C[C@H]1C=C[C@H](NC(=O)CN2CCOCC2)[C@H](CO)O1)c1ccccc1 was read as LGR2 inh 10.0 and EWS-Fli inh 7.6.
COc1cc(CN(C)C)cc(C=O)c1O was read as TROY NFkB inh 8.0, TWEAK-Fn14 inh 13.2 and LMP1 NFkB inh 2.1.
For CCN1/C(=C/c2cc[n+](CCCS(=O)(=O)[O-])c3ccccc23)Sc2ccccc21 the results were TROY NFkB inh 7.7, TWEAK-Fn14 inh 17.8, LMP1 NFkB inh 9.6, LGR2 inh 2.5 and EWS-Fli inh -11.7.
OC[C@@H]1[C@@H](c2ccc(Br)cc2)[C@H]2CN(Cc3ccccn3)CCCCN12 was read as LGR2 inh -11.7 and EWS-Fli inh -7.3.
C=CCN1C(c2ccccc2)=CS/C1=C(\C#N)c1nnc2n1CCCCC2 was read as TROY NFkB inh -3.4, TWEAK-Fn14 inh -20.9 and LMP1 NFkB inh -14.0.
`C=C1C(=O)OC2C1CCC(C)C1C=CC(=O)C12C` (stereo not drawn) gave TROY NFkB inh 2.1, TWEAK-Fn14 inh 48.0, LMP1 NFkB inh -82.4, LGR2 inh 0.4, EWS-Fli inh 55.5* and DNA binding 6.5%.
`CCCn1nnc(NC(=S)NC(=O)C(C)(C)C)n1` gave TROY NFkB inh -8.3, TWEAK-Fn14 inh -2.4, LMP1 NFkB inh -7.0, LGR2 inh 12.1, EWS-Fli inh 87.5* and DNA binding 0.0%.
Screening Cc1ccc(S(=O)(=O)NC(Cc2ccccc2)C(=O)NN)cc1 (stereo not drawn) returned TROY NFkB inh 16.6, TWEAK-Fn14 inh 3.5, LMP1 NFkB inh -13.5, LGR2 inh 19.3 and EWS-Fli inh 11.5.
For COc1cc(-c2coc3c(C(=O)NCc4ccc(C(F)(F)F)cc4)cccc23)ccc1O the results were TROY NFkB inh 7.7, TWEAK-Fn14 inh 45.6, LGR2 inh -2.5, EWS-Fli inh 62.2* and DNA binding 6.8%.
O=C(C[C@@H]1CC[C@@H](NS(=O)(=O)c2ccc(F)cc2)[C@@H](CO)O1)NCc1ccccc1F was read as LGR2 inh 4.5 and EWS-Fli inh 11.0.
`CCCNc1nc(N)nc(-c2cc(Cl)ccc2OC)n1` gave TROY NFkB inh 2.0, TWEAK-Fn14 inh 11.8, LMP1 NFkB inh 4.5 and LGR2 inh -0.3.
`Nc1cccc(-c2nc3ccccc3s2)c1` gave TROY NFkB inh 21.6, TWEAK-Fn14 inh 33.7 and LMP1 NFkB inh -16.4.
Screening S=C(NCCc1ccccc1)Nc1cccc2cnccc12 returned TROY NFkB inh 36.1, TWEAK-Fn14 inh 40.4, LMP1 NFkB inh 23.5, LGR2 inh -1.9 and EWS-Fli inh 14.2.
Screening O=C(NC1CC2CCCC(C1)N2C(=O)Nc1ccc(Cl)c(C(F)(F)F)c1)C1CC1 (stereo not drawn) returned TROY NFkB inh -5.6, TWEAK-Fn14 inh 2.3 and LMP1 NFkB inh -2.3.
CCS(=O)(=O)Nc1cccc(-c2nc3cccnc3s2)c1 was read as TROY NFkB inh -10.5, TWEAK-Fn14 inh 23.5, LMP1 NFkB inh -13.7, LGR2 inh -36.9 and EWS-Fli inh -71.5.
C[C@@H]1CN([C@H](C)CO)C(=O)c2cc(N(C)C)ccc2O[C@H]1CN(C)Cc1ccc(C(=O)Nc2ccccc2N)cc1 was read as LGR2 inh 7.8, EWS-Fli inh 65.3* and DNA binding 6.2%.
Screening COc1cccc(CN2CCC3(CC2)CN(S(C)(=O)=O)[C@@H](CO)c2[nH]c4cc(OC)ccc4c23)c1 returned LGR2 inh 10.6 and EWS-Fli inh 28.6.
Screening C=C1C(=O)O[C@@H]2[C@H]1[C@@H](OC(=O)/C(C)=C/C)C/C(C)=C\C(=O)/C=C(\C)[C@@H]2O returned TROY NFkB inh 29.1, TWEAK-Fn14 inh 66.6*, LMP1 NFkB inh 66.7*, LGR2 inh 54.8*, EWS-Fli inh 73.5* and DNA binding -5.7%.
`C[C@@H]1CN([C@H](C)CO)C(=O)c2cccc(NC(=O)C3CCOCC3)c2O[C@H]1CN(C)Cc1ccc(Cl)c(Cl)c1` gave LGR2 inh -9.7 and EWS-Fli inh -0.1.
For COc1ccc(/C=N/Nc2ccc(C(=O)O)cc2)cc1Br the results were TROY NFkB inh 65.8*, TWEAK-Fn14 inh 93.1*, LMP1 NFkB inh 35.7, LGR2 inh 79.7*, EWS-Fli inh 69.0* and DNA binding -7.4%.

Source: PubChem (several laboratories)
